Drawing on PubChem BioAssay AID492989 (National Center for Advancing Translational Sciences (NCATS), 2010), this text covers Potency and outcome for 25 compounds.

The structures appear in SMILES notation. The source made the active and inactive calls.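 The calls were made as follows: active = clear inhibition seen at one or more tested concentrations; inactive = basal response, no inhibition.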

Tyrosyl-DNA phosphodiesterase 1 (Homo sapiens), sequence (Q9NUW8 whole entry, looked up): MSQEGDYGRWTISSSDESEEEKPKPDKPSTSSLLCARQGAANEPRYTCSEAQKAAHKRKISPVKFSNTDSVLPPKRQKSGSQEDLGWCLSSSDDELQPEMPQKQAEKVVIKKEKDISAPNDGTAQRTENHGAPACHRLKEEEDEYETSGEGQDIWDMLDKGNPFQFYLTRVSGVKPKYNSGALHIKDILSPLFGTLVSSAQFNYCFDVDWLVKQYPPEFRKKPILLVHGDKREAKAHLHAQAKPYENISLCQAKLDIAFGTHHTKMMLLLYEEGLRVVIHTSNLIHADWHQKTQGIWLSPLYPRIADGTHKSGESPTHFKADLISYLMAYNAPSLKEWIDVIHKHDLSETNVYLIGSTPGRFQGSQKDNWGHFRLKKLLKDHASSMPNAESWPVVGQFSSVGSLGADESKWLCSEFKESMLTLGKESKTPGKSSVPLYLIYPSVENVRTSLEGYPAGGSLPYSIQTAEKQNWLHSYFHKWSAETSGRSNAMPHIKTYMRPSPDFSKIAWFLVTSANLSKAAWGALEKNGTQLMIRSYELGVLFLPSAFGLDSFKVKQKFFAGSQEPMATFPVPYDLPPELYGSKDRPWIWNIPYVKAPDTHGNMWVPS

The assay addresses Tyrosyl-DNA phosphodiesterase 1 (Homo sapiens) (UniProt Q9NUW8). The experiment in a line: Gel-Based Assay for Inhibitors of Tyrosyl-DNA Phosphodiesterase (TDP1). As to conditions: recombinant TDP1, 32P-DNA substrate gel cleavage. The text has this: Assay Overview: Human tyrosyl-DNA phosphodiesterase I (Tdp1) is a rational anticancer target because this enzyme is involved in the repair of DNA lesions created by the trapping of human DNA topoisomerase I (Top1) following treatment by anticancer agents such as camptothecins. Recombinant Tdp1 was expressed and purified from E. coli in the laboratory (Anthony et al, Nucleic Acids Research, 2007, Vol. 35, 4474-4484). See below for assay protocol. NIH Molecular Libraries Probe Production Network [MLPCN] NIH Chemical Genomics Center [NCGC] Assay Provider: Yves Pommier and Christophe Marchand, National Cancer Institute
5'-32P-labeled DNA substrate (1 nmol/L; N14Y; 5'-GATCTAAAAGACTT-pY-3') was incubated with 0.2 nmol/L recombinant Tdp1 in the absence or presence of inhibitor for 15 min at room temperature in an assay buffer containing 1X PBS, pH 7.4, 80 mmol/L KCl and 0.01% Tween-20. Reactions were terminated by the addition of 1 volume of gel loading buffer [99.5% (v/v) formamide, 5 mmol/L EDTA, 0.01% (w/v) xylene cyanol, and 0.01% (w/v) bromophenol blue]. Samples were subjected to a 16% denaturing PAGE and gels were exposed after drying to a PhosphorImager screen (GE Healthcare). Gel images were scanned using a Typhoon 8600 (GE Healthcare) and densitometric analyses were performed using the ImageQuant software (GE Healthcare).
With `Cc1ccc(Nc2nn3c(=O)c4ccccc4nc3s2)cc1C`, the Potency is 10 µM (active). Still for that read-out and setting: then `O=c1c2ccc(C(F)(F)F)cc2nc2sc(Nc3ccc4c(c3)CCC4)nn12`, with 12 µM (active); and `CC(C)N1Cc2ccc(Nc3nn4c(=O)c5ccccc5nc4s3)cc2C1`, with 22 µM (active). On the same count and under the same terms, then `O=c1c2ccccc2nc2sc(Nc3ccc4c(c3)CCC4)nn12`, with 2.5 µM (active); and `CC(C)(C)NS(=O)(=O)c1cccc(Nc2nn3c(=O)c4ccccc4nc3s2)c1`, with 34 µM (active). As for `O=c1c2ccccc2nc2sc(Nc3ccc(F)cc3)nn12`, the result was inactive.

With `COc1ccc2c(=O)n3nc(Nc4ccc5c(c4)CCC5)sc3nc2c1`, the Potency was 11 µM (active). Turning to `O=c1c2ccccc2nc2sc(Nc3cccc(Br)c3)nn12`, the result was inactive. Same read-out and setting: then `CN(c1ccc2c(c1)CCC2)c1nn2c(=O)c3ccccc3nc2s1`, with “inactive”; and `CCc1cccc(Nc2nn3c(=O)c4ccccc4nc3s2)c1`, with “inactive”.

On to `Cc1cccc(Nc2nn3c(=O)c4ccccc4nc3s2)c1`, for which the Potency was 10 µM (active). Still for that read-out and setting: as for `O=c1c2ccccc2nc2sc(Nc3cccc4ccccc34)nn12`, the figure is 14 µM (active); as for `O=c1c2ccccc2nc2sc(Nc3cccc(Cl)c3)nn12`, 7.4 µM (active); as for `O=c1c2ccccc2nc2sc(Nc3ccccc3)nn12`, 100 µM (active). For the compound `CN1CCN(c2cccc(Nc3nn4c(=O)c5ccccc5nc4s3)c2)CC1`, the outcome was inactive. `O=c1c2ccccc2nc2sc(Nc3ccc4c(c3)OCO4)nn12`: the Potency was 12 µM (active).

As for `CN(C)c1ccc2c(=O)n3nc(Nc4ccc5c(c4)CCC5)sc3nc2c1`, the outcome was inactive. Consider `O=c1c2ccccc2nc2sc(Nc3ccc4c(c3)CNC4)nn12`, for which the Potency is 100 µM (active).

In the case of `O=c1c2ccc(Br)cc2nc2sc(Nc3ccc4c(c3)CCC4)nn12`, the Potency was 1.1 µM (active). For `Nc1ccc2c(=O)n3nc(Nc4ccc5c(c4)CCC5)sc3nc2c1`, the outcome was inactive. Turning to `O=c1c2ccc([N+](=O)[O-])cc2nc2sc(Nc3ccc4c(c3)CCC4)nn12`, the Potency was 37 µM (active).

Regarding `O=c1c2ccccc2nc2sc(Nc3cccc(-c4ccncc4)c3)nn12`, the Potency is 11 µM (active). On to `O=c1c2ccccc2nc2sc(Nc3cccc(C(F)(F)F)c3)nn12`, for which the result was inactive. Take `O=c1c2ccccc2nc2sc(Nc3ccc(Br)cc3)nn12`: the result was inactive. Turning to `COc1cccc(Nc2nn3c(=O)c4ccccc4nc3s2)c1`, the Potency was 100 µM (active).
